Experimental data reported in PubChem BioAssay (EPA / NIEHS).
Calls of active or inactive are those of the source. How the source made its calls: active means hit-call score of the fitted dose curve at least 0.9, where 1 is the maximum; inactive means score below 0.9.

Key:
[1] = read-out: TIMP metallopeptidase inhibitor 2 (TIMP2), TIMP2 (gene 7077); experiment: BSK_KF3CT_TIMP2: BioMAP Diversity Plus: KF3CT Assay for TIMP metallopeptidase inhibitor 2 (TIMP2) Biomarker Activity (AID 2283071); settings: primary human keratinocytes with fibroblasts; actives raise or lower the signal
Outline: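 Human primary keratinocyte/foreskin fibroblast co-culture dosed with chemical and sampled at 24 h. TIMP-2 levels quantified by ELISA; bidirectional fitting against DMSO negative control as baseline.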

[2] = read-out: Transforming growth factor beta 1 (TGFb1), TGFB1 (gene 7040); experiment: BSK_KF3CT_TGFb1: BioMAP Diversity Plus: KF3CT Assay for Transforming growth factor beta 1 (TGFb1) Biomarker Activity (AID 2283072); settings: primary human keratinocytes with fibroblasts; actives raise or lower the signal
Outline: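 Human keratinocyte plus foreskin fibroblast primary co-culture, dosed with chemical for 24 h. TGF-b1 quantified by ELISA. Activity fitted bidirectionally against DMSO negative control as baseline.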

[3] = read-out: C-C motif chemokine 2 (Homo sapiens) (UniProt P13500); experiment: BSK_KF3CT_MCP1: BioMAP Diversity Plus: KF3CT Assay for Monocyte Chemoattractant Protein 1 (MCP1/CCL2) Biomarker Activity (AID 2283073); settings: primary human keratinocytes with fibroblasts; actives raise or lower the signal
Outline: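 KF3CT skin co-culture (keratinocytes/foreskin fibroblasts), 24 h post-dose; MCP-1 by ELISA; gain/loss of signal fit bidirectionally vs DMSO baseline.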

[4] = read-out: Matrix Metallopeptidase 9 (MMP9), MMP9 (gene 4318); experiment: BSK_KF3CT_MMP9: BioMAP Diversity Plus: KF3CT Assay for Matrix Metallopeptidase 9 (MMP9) Biomarker Activity (AID 2283074); settings: primary human keratinocytes with fibroblasts; actives raise or lower the signal;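 on AC50: MMP9 protein level quantified by ELISA in the co-culture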
Outline: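 Human keratinocyte/foreskin fibroblast co-culture; compound added; 24 h; MMP-9 by ELISA; bidirectional fit vs DMSO baseline.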

[5] = read-out: urokinase plasminogen activator (uPA), PLAU (gene 5328); experiment: BSK_KF3CT_uPA: BioMAP Diversity Plus: KF3CT Assay for urokinase plasminogen activator (uPA) Biomarker Activity (AID 2283075); settings: primary human keratinocytes with fibroblasts; actives raise or lower the signal
Outline: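 ELISA readout of uPA, analyzed for signal gain or loss relative to DMSO, from a human primary keratinocyte–foreskin fibroblast co-culture measured 24 h after chemical treatment.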

CD40, CD40 (gene 958) [6] = experiment: BSK_LPS_CD40: BioMAP Diversity Plus: LPS Assay for CD40 Biomarker Activity (AID 2283076); settings: primary human HUVEC with PBMC; actives raise or lower the signal
Outline: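 ELISA readout of CD40 in HUVEC/PBMC co-culture (BSK_LPS system), 24 h post-dosing; bidirectional curve fit, DMSO baseline; parallel SRB total-protein staining for cytotoxicity.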

[7] = read-out: E-selectin (Homo sapiens) (UniProt P16581); experiment: BSK_LPS_Eselectin: BioMAP Diversity Plus: LPS Assay for Eselectin Biomarker Activity (AID 2283077); settings: primary human HUVEC with PBMC; actives raise or lower the signal
Outline: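 ELISA readout of E-selectin, 24 h post-dose, HUVEC + PBMC co-culture (LPS system). Gain or loss of signal vs DMSO baseline, bidirectional fit.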

[8] = read-out: Interleukin-8 (IL8), CXCL8 (gene 3576); experiment: BSK_LPS_IL8: BioMAP Diversity Plus: LPS Assay for Interleukin-8 (IL8) Biomarker Activity (AID 2283078); settings: primary human HUVEC with PBMC; actives raise or lower the signal
Outline: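 HUVEC + PBMC co-culture, LPS-activated; test chemicals dosed, IL-8 read by ELISA at 24 h. Bidirectional curve fit vs DMSO baseline (gain or loss of signal).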

[9] = BSK_LPS_SRB: Viability Assessment in the BioMAP Diversity Plus: LPS Assay (AID 2283079); settings: primary human HUVEC with PBMC;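 further: total protein by sulforhodamine B absorbance as a cytotoxicity measure; measured one day after compound addition; fitted in both directions against DMSO so loss or gain of signal counts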
Outline: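 HUVEC + PBMC co-culture, LPS-stimulated; compound 24 h. 10% TCA fix, 0.1% SRB stain, A560. Bidirectional fit vs DMSO.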

[10] = read-out: Interleukin-1 alpha (IL1a), IL1A (gene 3552); experiment: BSK_LPS_IL1a: BioMAP Diversity Plus: LPS Assay for Interleukin-1 alpha (IL1a) Biomarker Activity (AID 2283080); settings: primary human HUVEC with PBMC; actives raise or lower the signal
Outline: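 HUVEC/PBMC co-culture, LPS system; 24 h after dosing; IL-1a by ELISA; gain or loss of signal fitted bidirectionally vs DMSO baseline.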

[11] = read-out: Monocyte Chemoattractant Protein-1 (MCP1), CCL2 (gene 6347); experiment: BSK_LPS_MCP1: BioMAP Diversity Plus: LPS Assay for Monocyte Chemoattractant Protein-1 (MCP1) Biomarker Activity (AID 2283081); settings: primary human HUVEC with PBMC; actives raise or lower the signal;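 further: secreted MCP-1 protein quantified by ELISA in culture supernatant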
Outline: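 ELISA read-out of MCP-1 after 24 h chemical dosing of a human umbilical vein endothelial cell/peripheral blood mononuclear cell co-culture stimulated with LPS. Gain or loss of signal fitted relative to DMSO controls.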

[12] = BSK_LPS_PGE2: BioMAP Diversity Plus: LPS Assay for Prostaglandin E2 (PGE2) Biomarker Activity (AID 2283082); settings: primary human HUVEC with PBMC; actives raise or lower the signal;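 on AC50: secreted prostaglandin E2 measured by ELISA in LPS-stimulated co-culture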
Outline: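 HUVEC plus PBMC co-culture stimulated with LPS; secreted PGE2 quantified by ELISA 24 h after chemical dosing. Activity fitted bidirectionally against DMSO as negative control and baseline; parallel SRB total-protein staining served as cytotoxicity check.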

[13] = read-out: Macrophage colony-stimulating factor (MCSF), CSF1 (gene 1435); experiment: BSK_LPS_MCSF: BioMAP Diversity Plus: LPS Assay for Macrophage colony-stimulating factor (MCSF) Biomarker Activity (AID 2283083); settings: primary human HUVEC with PBMC; actives raise or lower the signal
Outline: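 HUVEC + PBMC co-culture (human primary), 24 h post-dose; M-CSF by ELISA; gain/loss of signal fitted bidirectionally vs DMSO baseline.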

[14] = read-out: Tissue Factor, F3 (gene 2152); experiment: BSK_LPS_TissueFactor: BioMAP Diversity Plus: LPS Assay for Tissue Factor Biomarker Activity (AID 2283084); settings: primary human HUVEC with PBMC; actives raise or lower the signal
Outline: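 HUVEC/PBMC co-culture, LPS-activated; CD142 ELISA read 24 h post-dose; bidirectional curve fit vs DMSO negative control.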

[15] = read-out: Tumor necrosis factor (Homo sapiens) (UniProt P01375); experiment: BSK_LPS_TNFa: BioMAP Diversity Plus: LPS Assay for Tumour Necrosis Factor alpha (TNFa) Biomarker Activity (AID 2283085); settings: primary human HUVEC with PBMC; actives raise or lower the signal
Outline: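 Human umbilical vein endothelial cells co-cultured with PBMC were exposed to test chemical and TNFa measured by ELISA 24 h after dosing. Bidirectional curve fitting was done relative to DMSO as negative control and baseline.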

CD38, CD38 (gene 952) = experiment: BSK_SAg_CD38: BioMAP Diversity Plus: SAg Assay for CD38 Biomarker Activity (AID 2283087); settings: primary human HUVEC with PBMC; actives raise or lower the signal
Outline: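 Fluorescence ELISA of cell-surface CD38 served as the read-out, with either increase or decrease fitted against DMSO controls. Cells were a human umbilical vein endothelium plus PBMC co-culture under SEB/TSST-1 stimulation, measured 24 h after dosing.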

CD40, CD40 (gene 958) [16] = experiment: BSK_SAg_CD40: BioMAP Diversity Plus: SAg Assay for CD40 Biomarker Activity (AID 2283088); settings: primary human HUVEC with PBMC; actives raise or lower the signal
Outline: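 HUVEC/PBMC co-culture, 24 h post-dose; CD40 by ELISA, fluorescence intensity; bidirectional fit vs DMSO negative control.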

CD69, CD69 (gene 969) = experiment: BSK_SAg_CD69: BioMAP Diversity Plus: SAg Assay for CD69 Biomarker Activity (AID 2283089); settings: primary human HUVEC with PBMC; actives raise or lower the signal;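 further: cell surface CD69 protein quantified by ELISA with fluorescence detection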
Outline: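 ELISA, fluorescence read-out: CD69 on human umbilical vein endothelial cell + PBMC co-culture, 24 h post-dosing. Gain or loss of signal fitted bidirectionally against DMSO baseline.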

[17] = read-out: Monocyte Chemoattractant Protein-1 (MCP1), CCL2 (gene 6347); experiment: BSK_SAg_MCP1: BioMAP Diversity Plus: SAg Assay for Monocyte Chemoattractant Protein-1 (MCP1) Biomarker Activity (AID 2283090); settings: primary human HUVEC with PBMC; actives raise or lower the signal
Outline: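 MCP-1 levels in the endothelial–PBMC SAg co-culture were quantified by ELISA at 24 h post-dosing; both increases and decreases versus DMSO scored. Cytotoxicity monitored by SRB total protein in parallel cultures.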

Measured: AC50

E-selectin (Homo sapiens), sequence (P16581 whole entry, looked up): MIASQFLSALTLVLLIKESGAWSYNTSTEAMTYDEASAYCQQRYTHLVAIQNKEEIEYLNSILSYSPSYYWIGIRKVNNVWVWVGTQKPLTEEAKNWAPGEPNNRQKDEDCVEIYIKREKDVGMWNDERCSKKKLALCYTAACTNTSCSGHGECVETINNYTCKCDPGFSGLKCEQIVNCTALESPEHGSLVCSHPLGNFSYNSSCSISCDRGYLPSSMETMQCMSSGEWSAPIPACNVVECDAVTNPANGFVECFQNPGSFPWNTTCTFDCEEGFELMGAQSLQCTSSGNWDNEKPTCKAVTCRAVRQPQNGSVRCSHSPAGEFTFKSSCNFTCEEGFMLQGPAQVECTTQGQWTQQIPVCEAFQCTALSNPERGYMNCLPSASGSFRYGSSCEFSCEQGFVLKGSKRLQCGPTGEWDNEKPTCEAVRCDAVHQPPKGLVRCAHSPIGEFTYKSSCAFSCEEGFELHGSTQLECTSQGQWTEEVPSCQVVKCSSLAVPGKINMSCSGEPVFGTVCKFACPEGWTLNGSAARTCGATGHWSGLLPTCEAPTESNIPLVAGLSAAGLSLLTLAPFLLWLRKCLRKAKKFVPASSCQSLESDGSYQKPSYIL
Tumor necrosis factor (Homo sapiens), sequence (P01375 whole entry, looked up): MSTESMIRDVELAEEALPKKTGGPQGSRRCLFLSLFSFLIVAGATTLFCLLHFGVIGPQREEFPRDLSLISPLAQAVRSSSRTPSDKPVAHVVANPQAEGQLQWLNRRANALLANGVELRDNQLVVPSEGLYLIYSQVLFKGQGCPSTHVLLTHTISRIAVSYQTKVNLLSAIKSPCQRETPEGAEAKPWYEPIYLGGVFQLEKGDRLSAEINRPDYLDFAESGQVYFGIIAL

COP(=O)(OC)OC(Br)C(Cl)(Cl)Br (stereo unspecified)
active: [1] 31.3 µM | [2] 32.3 µM | [3] 31.1 µM | [4] 30.4 µM | [5] 36.9 µM | CD40, CD40 (gene 958) [6] 19.4 µM | [7] 32.3 µM | [8] 30.8 µM | [9] 26 µM | [10] 32.3 µM | [11] 36.5 µM | [13] 28.5 µM | [14] 15.2 µM | [15] 28.9 µM | CD38, CD38 (gene 952) 31.5 µM | CD40, CD40 (gene 958) [16] 30.2 µM | CD69, CD69 (gene 969) 30.1 µM
inactive: [12]

C#CCC1=C(C)C(OC(=O)C2C(C=C(C)C)C2(C)C)CC1=O (stereo unspecified)
active: CD40, CD40 (gene 958) [6] 20 µM | [7] 28.4 µM | [8] 26.7 µM | [9] 29.1 µM | [10] 31.9 µM | [11] 33.4 µM | [12] 3.87 µM | [13] 23.4 µM | [15] 32.9 µM | CD38, CD38 (gene 952) 33.7 µM | CD40, CD40 (gene 958) [16] 26.5 µM | CD69, CD69 (gene 969) 29.8 µM | [17] 30 µM
inactive: [1] | [2] | [3] | [4] | [14]
